Only some compounds are listed: those with a hit (about 4.6% of all), similar ones and a draw of the others.
TRb-SRC2 inh: qHTS for Inhibitors of the Interaction of Thyroid Hormone Receptor and Steroid Receptor Coregulator 2. 280,000 tested, 0.065% active. Potency, µM (highest dose often 106 µM), for the others: top-dose activity change, negative = inhibition, usual class: inhibitors. TRbeta-SRC2 peptide binding, fluorescence polarization; receptor liganded with 1 µM T3. AID 1469, 2008. Thyroid hormone receptor beta (Homo sapiens), P10828;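 further: potency means the concentration at half of the fitted maximal effect; plate controls were bound peptide for no effect and peptide without receptor for full effect; nearly all actives have a fitted effect of over 50% in size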
Target sequence (P10828 whole entry, looked up): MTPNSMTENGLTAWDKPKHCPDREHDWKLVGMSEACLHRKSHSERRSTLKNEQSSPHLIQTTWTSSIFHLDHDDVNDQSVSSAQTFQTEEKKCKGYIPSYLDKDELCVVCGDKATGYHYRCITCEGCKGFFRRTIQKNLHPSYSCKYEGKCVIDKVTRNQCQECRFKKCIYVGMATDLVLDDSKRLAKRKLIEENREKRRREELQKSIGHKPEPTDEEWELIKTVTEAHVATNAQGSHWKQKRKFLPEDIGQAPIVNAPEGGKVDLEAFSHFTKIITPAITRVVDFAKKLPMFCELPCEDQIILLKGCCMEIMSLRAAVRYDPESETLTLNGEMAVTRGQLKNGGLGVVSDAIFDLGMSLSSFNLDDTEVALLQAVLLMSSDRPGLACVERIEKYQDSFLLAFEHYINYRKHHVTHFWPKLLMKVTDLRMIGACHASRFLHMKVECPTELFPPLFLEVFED
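Polarization signal, normalized between peptide-alone and full complex controls, measured compound effects on T3-liganded human TRb LBD (0.6 uM) binding 20 nM Texas Red SRC2 peptide after 5 hr.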
Tau fluor counter: Counterscreen qHTS for Inhibitors of Tau Fibril Formation, Fluorescence Polarization; tau K18 P301L Alexa594 fluorescence, heparin fibrillization; Potency, µM (series often up to 57.7 µM), for the others: top-dose activity change, negative = decrease; 280,000 tested, 0.93% active; AID 1463, 2008; further: potency means the concentration at half of the fitted maximal effect; nearly all actives have a fitted effect of over 55% in size
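Human K18 P301L tau (15 uM unlabeled plus 0.24 uM Alexa 594-labeled, final) in 100 mM sodium acetate pH 7 was mixed with compound and 20 uM heparin and incubated 6 hr at 37 C.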
PNC assembly inh: High Content Assay for Compounds that inhibit the Assembly of the Perinucleolar Compartment; activity change (PNC), negative = inhibition, % at 10 µM; PC3M PTB-GFP, PNC prevalence imaging, 16 h; stronger effect = lower value; 140,000 tested, 3.1% active;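 active means readout at or below -70, meaning at least 70% loss of cells showing the perinucleolar compartment, a nuclear body marking cancer cells; inconclusive means readout between -30 and a set limit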;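 further: plate controls were DMSO wells for no effect and camptothecin positive control wells for full effect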
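PC3M cells stably expressing PTB-GFP, 750–1000 cells/well, treated 16 h at 37 °C with compound (23 nl of library stock), in duplicate. After paraformaldehyde fixation and Hoechst stain, imaged at 20x; PNC prevalence scored by image analysis.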
TexasRed fluor: Total Fluorescence Counterscreen for Inhibitors of the Interaction of Thyroid Hormone Receptor and Steroid Receptor Coregulator 2 | Potency, µM (doses to about 106 µM), for inactives: top-dose fluorescence change, negative = quenching | 280,000 tested, 0.29% active | TRb/SRC2 Texas Red total fluorescence interference | AID 1479, 2009; active means well fitted curve in either direction with a large enough effect; inconclusive means small, poorly fitted or top-dose-only effect; further: potency means the concentration at half of the fitted maximal effect
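Human TRb ligand-binding domain at 0.6 uM with 20 nM Texas Red SRC2 peptide in Tris buffer containing 1 uM T3 and 5% DMSO, incubated with compound 5 h at ambient temperature. Total fluorescence (555/632 nm) calculated as parallel + 2 × perpendicular.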
Tau fibril FP: qHTS for Inhibitors of Tau Fibril Formation, Fluorescence Polarization | Microtubule-associated protein tau (Homo sapiens), P10636 | K18 P301L tau heparin fibrillization, Alexa594 FP, 6 h | Potency, µM (doses to about 57.7 µM), inactives show top-dose activity, negative = inhibition, actives largely listed as inhibitors | 280,000 tested, 0.39% active; further: potency means the concentration at half of the fitted maximal effect; nearly all actives have a fitted effect of over 55% in size
Target sequence (P10636 561-689 P618L limits assumed): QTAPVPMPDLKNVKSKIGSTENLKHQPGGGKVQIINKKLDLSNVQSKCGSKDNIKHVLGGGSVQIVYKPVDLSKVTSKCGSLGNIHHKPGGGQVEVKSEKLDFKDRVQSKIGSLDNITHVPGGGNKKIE
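Quantitative HTS format: compounds meet 15 uM recombinant K18 P301L tau and Alexa 594-tau tracer in 100 mM sodium acetate pH 7; 20 uM heparin triggers fibrillization at 37 C over 6 hr; FP gives the signal.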
Tau ThT inhib: qHTS for Inhibitors of Tau Fibril Formation, Thioflavin T Binding; 270,000 tested, 2.1% active; Microtubule-associated protein tau (Homo sapiens), P10636; recombinant tau K18 P301L, heparin-induced fibrillization, ThT fluorescence; Potency, µM (titrated, usually from 57.4 µM), without a hit: at the highest dose activity, negative = inhibition, usual class: inhibitors; AID 1460, 2008; further: potency means the concentration at half of the fitted maximal effect; nearly all actives have a fitted effect of over 55% in size
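ThT emission at 510 nm, taken 1 hr after adding 30 uM dye, quantifies aggregates formed when 20 uM heparin acts on human tau K18 P301L for 6 hr at 37 C.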
Starred values were filed as active, the others as inactive; ? = inconclusive; / = no result given; [ ] = dose if it differs, or a comment. Unless noted, the call rests on the fitted dose curve; in most records, active means well fitted curve in the direction sought with a large enough effect; inconclusive means small, poorly fitted or top-dose-only effect, or another doubt; inactive means no such curve, though single readings can be large; an effect the other way counts as inactive or inconclusive. Unless noted, on the % scale 0 is the no-effect control and ±100 the full control effect.

SMILES | TRb-SRC2 inh | Tau fluor counter | PNC assembly inh | TexasRed fluor | Tau fibril FP | Tau ThT inhib
Cc1ccc(N(C)C(=O)C2CCCN(c3ncnc4c3nc3n4CCCCC3)C2)cc1C (stereo not drawn) | -5.5% | 0.6% | / | 20µM*[quencher] | -4.6% | -7.2%
CC(C)CC1(C(=O)NCCc2c[nH]c3ccccc23)C=CCN1C(=O)c1ccccc1 (stereo not drawn) | -0.5% | -23.7% | 38.7 | 0.9% | 4.9% | -19.0%
Nc1c(Cl)ncnc1N/N=C/c1ccc2ccccc2n1 | -0.2% | -29.5% | 34.7 | -5.7% | 10.1% | 3.98µM*
Cc1c(C(=O)Nc2ccccc2)sc2nc(-c3cc4ccccc4oc3=O)[nH]c(=O)c12 | -2.2% | 2.3% | / | 282µM*[quencher] | -4.2% | 3.8%
COc1ccc(-c2csc(Nc3ncccc3C)n2)cc1 | -18.3% | -1.9% | 66.3 | -1.9% | -4.4% | -7.3%
CC(C)N(Cc1ccccc1)C(=O)c1nc(-c2ccc(Cl)cc2)n2c1CCCCC2 | -11.8% | 1.9% | / | 14.1µM*[quencher] | -6.9% | -1.8%
COc1cc(/C=N/n2nnnc2N)ccc1OCc1c(C)no[n+]1[O-] | 3.6% | -9.8% | 5.6 | -2.1% | ? | -2.1%
Cc1cccc(N2NC(=O)/C(=C/c3ccc(-c4ccc(Cl)c(C(=O)O)c4)o3)C2=O)c1 | -1.0% | ? | / | -2.2% | ? | 7.08µM*
CC1CCCN(C(=S)Nc2ccc(F)cc2)C1 (stereo not drawn) | -7.5% | 7.3% | / | -1.1% | 2.6% | 5.6%
Cc1ccc(CSc2ncc(Cl)c(C(=O)Oc3ccccc3F)n2)cc1 | -0.7% | -24.2% | / | 0.5% | -12.1% | 15.8µM*
C/C=C/C=C/C(=O)Nc1nccs1 | 0.3% | -10.7% | -116.4* | 0.4% | 0.1% | -16.0%
N#CC1c2ccccc2C=CN1C(=O)c1ccccc1 (stereo not drawn) | 13.9% | -16.2% | / | -0.7% | -2.9% | -11.5%
Cc1ccc(-c2cn3c(n2)sc2cc(C(=O)NCCCN4CCCCC4)ccc23)cc1 | -2.6% | -5.8% | / | -7.5% | 1.6% | -7.0%
CCN1CCN(CCC(=O)Nc2ccccc2OC)CC1 | -2.3% | -5.7% | -8.5 | -1.0% | -0.2% | -3.9%
COc1cccc(CNC(=O)C(Cc2ccccc2)NS(=O)(=O)c2ccc3c(c2)oc(=O)n3C)c1 (stereo not drawn) | 2.7% | -14.9% | / | 4.4% | -0.1% | 1.0%
O=C(CS(=O)(=O)c1cn(Cc2ccc(F)cc2)c2ccccc12)N1CCCCC1 | -5.7% | -0.4% | -100.0* | -4.6% | 0.8% | 2.5%
N#C/C(=C(/O)c1ccc(-c2cccc([N+](=O)[O-])c2)o1)c1nc2ccccc2s1 | 3.7% | ? | / | -9.1% | 9.8% | 6.31µM*
CN(C)CCNC(=O)CCCn1c(=O)c2cccn2c2ccccc21 | 8.6% | -29.5% | / | 4.1% | -5.0% | ?
Cn1c(=O)c2c(nc(N/N=C/c3ccc(OC(=O)c4ccco4)cc3)n2Cc2ccc(F)cc2)n(C)c1=O | 2.9% | 7.08µM*[quencher] | -29.0 | -2.0% | 9.7% | ?
COc1ccc2nc(NC(=O)C3CCCN(S(=O)(=O)c4cccc5nonc45)C3)sc2c1 (stereo not drawn) | 11.4% | ? | -100.0* | 4.6% | ? | ?
COP(=O)(OC)C(Nc1ccc([N+](=O)[O-])cc1)c1ccccc1 (stereo not drawn) | 9.9% | -14.1% | / | 0.2% | -16.6% | -7.9%
CC(C)c1ccc(S(=O)(=O)/N=C2/C=C(Sc3ncn[nH]3)C(=O)c3ccccc32)cc1 | -19.3% | -2.0% | ? | 0.7% | -1.0% | 6.1%
CCNC(=S)NNC(=O)c1ccncc1 | 1.2% | 5.7% | / | -2.6% | 2.5% | 2.4%
COC(=O)c1cc2oc3ccccc3c2n1CC(=O)Nc1ccc(Cl)cc1F | 6.4% | -23.5% | / | 6.4% | -3.4% | -13.8%
CC/C(=N\NC(=O)c1csc(C)c1C)c1cccs1 | -3.1% | 4.9% | 60.4 | -0.7% | 6.7% | -13.2%
SMILES | TRb-SRC2 inh | Tau fluor counter | PNC assembly inh | TexasRed fluor | Tau fibril FP | Tau ThT inhib
O=C(/C=C/c1cccs1)c1ccc(N2CCOCC2)cc1 | 3.2% | -22.2% | / | -3.8% | -5.0% | 15.8µM*
CC(C)C(=O)Nc1ccc(NC(=S)NC(=O)c2ccc([N+](=O)[O-])cc2)cc1 | -7.4% | -28.3% | 86.2 | 0.2% | -1.8% | 7.08µM*
O=C(CSc1nnc(Cn2c(=O)sc3ccccc32)n1-c1ccccc1)NCC1CCCO1 (stereo not drawn) | -20.9% | 10.9% | -108.4* | 0.0% | 4.9% | 11.9%
Cc1csc(NC(=O)CSc2ncc(-c3ccccc3)[nH]2)n1 | 2.2% | -24.4% | ? | -1.2% | 11.8% | -7.5%
O=C(COc1ccc(S(=O)(=O)NC2CCCCC2)cc1Cl)NCc1ccc2c(c1)OCO2 | 8.0% | -24.6% | 2.0 | -0.7% | -0.1% | -8.7%
Fc1cccc2sc(Nc3nc4cc5c(cc4s3)OCO5)nc12 | -2.3% | 7.94µM*[quencher] | 28.0 | -3.2% | -2.3% | 7.94µM*
O=C(c1ccco1)N1CCN(C(=O)c2[nH]ncc2[N+](=O)[O-])CC1 | -5.9% | 5.4% | 8.0 | 0.4% | 0.8% | 9.7%
C=C1C(=O)[C@@]23[C@H](O)C[C@@H]4C(C)(C)CC[C@H](O)[C@]4(C)[C@@H]2C[C@H](O)[C@@H]1[C@H]3O | -4.6% | -5.9% | 0.2 | -5.9% | -6.8% | -16.4%
O=C(Nc1ccccc1)N1CCC(n2c(=O)[nH]c3ccccc32)CC1 | -8.4% | -16.4% | -3.6 | -2.5% | -5.9% | -8.9%
COc1ccc(OC)c(Nc2nc(-c3sc(C)nc3C)cs2)c1 | -1.6% | ? | 21.7 | -6.7% | ? | 14.1µM*
COc1ccc(-n2c(C)cc(/C=C3/SC(=S)N(C)C3=O)c2C)cc1 | -0.5% | -24.2% | ? | -1.4% | -7.4% | ?
COC(=O)CCC(=O)OC1(C)C(=O)C2=CN(C3CC3)C(c3ccc(OC)cc3)=CC2=C(Br)C1=O (stereo not drawn) | 3.4%[11.2 µM] | -21.1%[11.6 µM] | / | -0.9%[11.2 µM] | -3.2%[11.6 µM] | ?
CCOC(CNC(=O)c1ccc(N2CCc3ccccc32)c([N+](=O)[O-])c1)OCC | -3.6% | ? | ? | -1.4% | ? | 12.6µM*
CNC(=S)N(CCc1c(C)[nH]c2ccc(C)cc12)Cc1cccs1 | -2.0% | 20µM*[quencher] | / | -1.1% | 6.1% | ?

Assay outcomes from PubChem.
